# Screens: PubChem, National Center for Advancing Translational Sciences (NCATS)
# Many of the other results were omitted from the sample, so hits are more common in it than they were.
# Shiga toxin inh: inhibitors of Shiga toxin in Vero cells; Vero cells, Shiga toxin protein synthesis inhibition reporter; AID 2315; inhibition, % at 38.7 µM; 290,000 tested, 9.2% active; in the data active = inhibition mostly above about 28%, no sharp cut-off; inactive = mostly below about 43%; also: 0% is about no effect
# Tb PYK inh: inhibitors of Trypanosoma brucei pyruvate kinase. Q57TT1. TbPYK enzyme, Kinase-Glo Plus ATP luminescence, 45 min. Potency, µM (titrated, usually from 76.8 µM), for the others: at the highest dose activity, negative = inhibition, hits mostly inhibitors. 410,000 tested, 0.12% active. AID 624173; also: potency is read from the fitted curve at half-maximal effect; % is scaled to controls: 0 for no effect and ±100 for the full control effect; nearly all actives have a fitted effect of over 50% in size
#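 Enzyme and substrate buffer are dispensed first and compound is pin-transferred. ADP at 130 uM final then starts the reaction, which runs 45 min at room temperature. Detection reagent is added for 10 min before luminescence is imaged.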
# CHX counter: counter-screen hit for Shiga toxin inhibitors, cycloheximide | 300,000 tested, 12% active | cell reporter, cycloheximide protein synthesis inhibition counterscreen | AID 2314 | max response, %; in the data active = max response mostly above about 13%, no sharp cut-off; inactive = mostly below about 14%; also: read at 38.3 µM for the half of the compounds with a filed dose; 0% is about no effect
# Sm TGR block: blocks Schistosoma mansoni thioredoxin glutathione reductase; Q962Y6; purified TGR, DTNB reduction, TNB absorbance 405 nm; Potency, µM (series often up to 114 µM), without a hit: top-dose activity change, negative = inhibition, actives largely listed as inhibitors; 360,000 tested, 3% active; AID 485364; also: potency is read from the fitted curve at half-maximal effect; % is scaled to controls: 0 for no effect and ±100 for the full control effect; nearly all actives have a fitted effect of over 60% in size
#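 Kinetic colorimetric format: TGR-catalysed, NADPH-driven DTNB reduction monitored via TNB absorbance. Enzyme dispensed at 20 nM; compound exposure 15 min at room temperature before reaction start.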
# LmPK inh: blocks Leishmania mexicana pyruvate kinase activity; Potency, µM (titrated, usually from 57.5 µM), for the others: at the highest dose activity change, negative = inhibition, hits mostly inhibitors; purified LmPK, Kinase-Glo ATP luminescence, 1 h; Q27686; 290,000 tested, 0.37% active; also: potency is read from the fitted curve at half-maximal effect; % is scaled to controls: 0 for no effect and ±100 for the full control effect
# Target sequence (Q27686 whole entry, looked up): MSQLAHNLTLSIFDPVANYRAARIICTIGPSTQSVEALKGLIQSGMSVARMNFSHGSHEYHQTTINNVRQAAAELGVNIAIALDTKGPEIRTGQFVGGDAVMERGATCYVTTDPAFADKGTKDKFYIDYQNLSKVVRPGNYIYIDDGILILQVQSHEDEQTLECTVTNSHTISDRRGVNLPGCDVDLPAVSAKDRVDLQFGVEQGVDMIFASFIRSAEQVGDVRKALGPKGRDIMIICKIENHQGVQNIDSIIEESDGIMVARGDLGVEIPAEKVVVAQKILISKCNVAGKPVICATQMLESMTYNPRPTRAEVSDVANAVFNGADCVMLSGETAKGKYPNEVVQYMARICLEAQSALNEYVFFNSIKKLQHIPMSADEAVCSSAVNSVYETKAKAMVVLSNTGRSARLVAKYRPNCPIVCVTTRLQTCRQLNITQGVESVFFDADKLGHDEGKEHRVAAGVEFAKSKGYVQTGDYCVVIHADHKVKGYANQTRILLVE
#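 qHTS format; LmPK 0.1 nM; substrates PEP 0.5 mM and ADP 0.1 mM. One-hour room-temperature incubation, then coupled luciferase luminescence; 0.5 nM enzyme wells mark activation.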
# Giardia FBPA inh: Giardia lamblia aldolase inhibition | A8B2U2 | purified Giardia FBPA | Potency, µM (highest dose often 59.6 µM), for the others: at the top dose activity, negative = inhibition, usual class: inhibitors | 290,000 tested, 0.71% active | AID 2451; also: potency is read from the fitted curve at half-maximal effect; % is scaled to controls: 0 for no effect and ±100 for the full control effect; nearly all actives have a fitted effect of over 55% in size
#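 Giardia FBPA (40 nM reagent) was preincubated 10 min at RT with compound (up to 57.5 uM final), then substrate plus GAPDH/TPI/NAD/arsenate coupling system with diaphorase/resazurin was added; resorufin fluorescence (525/598 nm) was read after 20 min.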
# Active calls of the source: *; ? = inconclusive; / = no result given; [ ] = another dose, or the depositor's remark. Unless noted, calls follow the shape of the dose curve; as a rule, active = well fitted curve in the direction sought with a large enough effect; inconclusive = small, poorly fitted or top-dose-only effect, or another doubt; inactive = no such curve, though single readings can be large; an effect the other way counts as inactive or inconclusive.
SMILES,Shiga toxin inh,Tb PYK inh,CHX counter,Sm TGR block,LmPK inh,Giardia FBPA inh
O=c1cc(CN2CCCc3ccccc32)nc2sccn12,58.6,1.4%,23.9*,28.2µM*,1.3%,?
O=C(NCc1ccccc1Cl)c1ccncc1,-2.0,-3.9%,-1.6,-19.4%,-1.2%,3.2%
CCn1cc(C2Nc3ccccc3C(=O)N2O)c(C)n1 (stereo not drawn),44.0*,-10.0%,12.1*,?,-6.3%,-1.7%
O=S(=O)(c1cccc(-c2nnc(SCc3nc4ccccc4s3)o2)c1)N1CCOCC1,128.2*,-2.3%,97.3*,1.5%,0.1%,1.3%
COc1ccccc1CNc1nc2nc(C)c(Cl)c(C)n2n1,/,0.7%,/,-0.3%,/,/
Cc1ccc(NC(=O)OCCNC(=O)OC(C)C)cc1,80.8*,-0.8%,41.7*,0.7%,-0.3%,4.0%
O=C(NCCCSc1ccccc1)c1cnc(Cl)c(Cl)c1,22.2,-2.3%,-8.0,6.2%,-2.3%,/
O=C(NCc1ccccc1Cl)c1c2c(nc3ccccc13)C(=O)N(C1CCCCC1)C2,/,0.8%,/,-3.4%,/,/
COc1ccccc1CNC(=S)Nc1ccc(F)cc1,/,-3.2%,4.6,-4.9%,0.3%,9.0%
COC(=O)Cn1c(C)nc([N+](=O)[O-])c1Br,-3.5,5.6%,-0.1,6.31µM*,9.2%,2.9%
COc1cccc(-c2ccc(SCC(=O)c3ccccc3)nn2)c1,48.1*,-9.5%,21.2,-16.4%,-2.8%,-7.8%
Cn1c(-c2ccc(F)cc2)cnc1NCc1cccc(F)c1,44.7,4.6%,18.5,0.9%,4.3%,/
O=C(Nc1nnc(C2CC2)s1)C1CC(=O)N(c2ccc3c(c2)OCCO3)C1 (stereo not drawn),30.7*,-1.6%,31.2*,-9.1%,6.5%,4.2%
CC1Cc2cc(S(=O)(=O)CCC(=O)Nc3ccc(F)cc3)ccc2N1C(=O)C1CC1 (stereo not drawn),/,-0.9%,/,0.3%,/,/
CCCCC1CCC(C(=O)N(CCOC)c2c(N)n(CC(C)C)c(=O)[nH]c2=O)CC1 (stereo not drawn),/,7.1%,/,2.6%,/,/
Cc1ccc2c(=O)cc(CSc3ncn[nH]3)[nH]c2c1C,/,2.5%,/,2.4%,/,/
CNC(=O)CSc1ncnc2c1cnn2-c1ccccc1,69.2*,0.0%,35.0*,15.5%,-2.6%[11.5 µM],3.3%
N#Cc1c(SCC(=O)Nc2nncs2)sc2c(O)cc(=O)[nH]c12,-5.3,-16.5%,-0.6,35.5µM*,4.1%,?
Cc1cc(N/C=C/C(=O)c2ccc(Br)cc2)no1,49.4*,-6.5%,16.0*,-4.4%,-2.1%,0.6%
Cc1ccccc1Cn1cc(NC(=O)c2nn(C)cc2Cl)cn1,27.7*,-13.8%,17.0,-3.3%,-0.2%,12.1%
Fc1ccccc1N=C1NN=C(c2ccccc2)CS1,138.4*,-2.1%,52.7*,0.3%,-2.8%,-0.1%
CCCOc1ccc(CN(C(=O)c2cc(=O)c3ccc(C)cc3o2)C2CCS(=O)(=O)C2)cc1 (stereo not drawn),/,1.5%,/,-0.9%,/,/
Oc1c(Br)cc(Br)cc1CNc1ccccn1,9.7,14.7%,5.6,-30.4%,4.7%,-8.0%
Cc1ccc(OCCOc2cccc(Br)c2)c([N+](=O)[O-])n1,96.0*,-1.5%,40.0*,-3.2%,-4.5%,-0.7%
Cc1cccc(NC(=O)c2cnc3sccn3c2=O)c1,76.8*,-13.0%,56.0*,2.6%,-12.7%,-4.7%
SMILES,Shiga toxin inh,Tb PYK inh,CHX counter,Sm TGR block,LmPK inh,Giardia FBPA inh
COC(=O)c1ccc(Cn2nnc3sc4c(c3c2=O)CCCC4)cc1,/,-7.0%,/,4.2%,/,/
O=C(Nc1c(-c2cccs2)nc2ccccn12)c1ccccc1F,-3.7,-0.2%,-1.9,11.1%,5.3%,0.7%
Cc1c([N+](=O)[O-])c(C(=O)Sc2ccc(Br)cc2)nn1C,-4.6,-0.1%,-2.6,0.501µM*,6.4%,11.2%
CSc1ccccc1OCc1cc(C(=O)NCCC2=CCCCC2)no1,27.9*,-10.0%,21.1,4.3%,0.9%,8.7%
COC(=O)C/C=C\[C@@H](C)[C@@H](/C=N\O[C@@H]1O[C@H](COC(C)=O)[C@@H](OC(C)=O)[C@H](OC(C)=O)[C@H]1OC(C)=O)NS(=O)(=O)c1ccc(C)cc1,/,/,/,/,/,-0.9%[12.9 µM]
CCOC(=O)Nc1ccc2c(c1)nc1n2CCN(CCOC)C1,32.2,2.8%,17.4,-14.7%,0.1%,-19.1%
O=C(c1cc(C(F)(F)F)cc(C(F)(F)F)c1)N1CCC2(CC1)CCN(c1ccncc1)CC2,/,-7.3%,/,/,/,-0.8%
CC(=O)Nc1ccc(C2=NN(c3ccccc3)C(c3ccccc3)C2)cc1 (stereo not drawn),46.9*,-5.4%,42.7*,-33.1%,0.4%,-0.1%
Cc1ccc(NC(=O)c2cc(-c3ccc(C)o3)nc3ccccc23)cc1,-2.9,?,-1.4,25.1µM*,-0.4%,-3.6%
O=C(Cc1ccc(Cl)c(Cl)c1)OCCN1CCCC1,/,/,/,/,/,1.8%
CC(C(=O)NCc1cccc(Br)c1)n1ncn2cccc2c1=O (stereo not drawn),/,-4.2%,/,-4.8%,/,/
COc1ccc(C2=CCCC2)c(OC)c1,/,-16.5%,/,/,/,/
NC(=O)Nn1c(CCC(=O)O)ccc1-c1ccc(Cl)cc1,-11.7,-3.3%,-3.0,-32.2%,-0.5%,2.1%
Cc1cc(C)cc(C(=O)Nc2cccc(NC(=O)c3ccco3)c2)c1,18.7,4.1%,20.7*,0.0%,-5.1%,/
O=C(/C=C/c1ccc(F)cc1)c1ccccc1Br,35.3,-12.0%,19.9*,-26.5%,0.5%,3.0%
CCn1c(SCC(=O)NCCc2ccccc2)nc2sc3c(c2c1=O)CCN(C)C3,-8.5,3.8%,-1.9,-2.7%,5.3%,-17.1%
O=C(CCC(=O)N1CCN(c2ccccc2F)CC1)c1ccc(F)cc1,22.3,2.0%,15.4*,-4.9%,3.1%,1.8%
Clc1ccc(OCc2cnc(Cl)s2)cc1,49.5,-7.7%,25.6*,-26.4%,-4.5%,1.1%
CC(C)CN1CC(C)C(=O)NC1=S (stereo not drawn),/,-0.6%,/,/,/,/
CCOc1ccc(-c2n[nH]c(=S)o2)cc1,19.0,-23.9%,20.5*,6.4%,-17.5%,-19.0%
COc1cccc(-n2c(SCC(=O)Nc3nnc(C)s3)nc3c([nH]c4ccccc43)c2=O)c1,/,-6.1%,/,6.2%,/,/
O=C(Nc1ccccc1Cl)c1ccccc1Cl,7.7,1.0%,13.6,5.0%,-0.5%,3.6%
COc1ccc2c(c1)CCc1cnoc1-2,/,1.6%,/,/,/,/
Cc1cc(C)c(NC(=O)CNC(=O)COC(=O)CNC(=O)c2ccc(Cl)cc2Cl)c(C)c1,/,-2.2%,/,-2.3%,/,/
CCOc1ccc(NC(=O)c2ccncc2)cc1,5.4,-0.5%,17.3*,8.3%,-10.9%,-0.1%
